Values joined by “and” are separate entries in the source; they are usually repeats but may differ in a detail not shown here. Equal values may be shown once. Inconclusive results are not listed. Active and inactive are the calls of the source. Unless noted, calls come from the whole dose curve.
Columns and labels:
[1] = Inducers of the Endoplasmic Reticulum Stress Response (ERSR) in human glioma: Validation (AID 504836; active = well fitted curve in the direction sought with a large enough effect; an effect the other way counts as inactive or inconclusive; note: 0% is about no effect)
Procedure, shortened: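 Stably transfected U87-MG glioma cells carrying a GRP78-based luciferase sensor; 16 h compound incubation. Luminescence end-point read 10 min after Bright-Glo addition at room temperature.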

[2] = qHTS for Inhibitors of the Functional Ribonucleoprotein Complex (vRNP) of Lassa (LASV) Arenavirus: LASV Primary Screen - GLuc reporter signal (AID 1347082; calls by dose curve; tested in HEK293 reporter line; note: series mostly up to about 57 µM; % is set by controls: 0 for no effect and ±100 for the full control effect; nearly all actives have a fitted effect of over 60% in size)
[3] = qHTS for Inhibitors of the Functional Ribonucleoprotein Complex (vRNP) of Lassa (LASV) Arenavirus: Viability assay - alamar blue signal for LASV Primary Screen (AID 1347083; calls by dose curve; tested in HEK293 reporter line; note: series mostly up to about 57 µM; % is set by controls: 0 for no effect and ±100 for the full control effect; nearly all actives have a fitted effect of over 80% in size)
[4] = qHTS for Inhibitors of the Functional Ribonucleoprotein Complex (vRNP) of Lymphocytic Choriomeningitis Arenaviruses (LCMV): Viability assay - alamar blue signal for LCMV Primary Screen (AID 1347085; calls by dose curve; tested in HEK293 reporter line; note: series mostly up to about 57 µM; % is set by controls: 0 for no effect and ±100 for the full control effect; nearly all actives have a fitted effect of over 80% in size)
[5] = target: Nucleoprotein (Lymphocytic choriomeningitis virus (strain Armstrong)) (UniProt P09992); experiment: qHTS for Inhibitors of the Functional Ribonucleoprotein Complex (vRNP) of Lymphocytic Choriomeningitis Arenaviruses (LCMV): LCMV Primary Screen - GLuc reporter signal (AID 1347086); note: series mostly up to about 57 µM; % is set by controls: 0 for no effect and ±100 for the full control effect; nearly all actives have a fitted effect of over 70% in size
[6] = target: Ubiquitin carboxyl-terminal hydrolase 1 (Homo sapiens) (UniProt O94782); experiment: Inhibitors of USP1/UAF1: Pilot qHTS (AID 504865; active = well fitted curve in the direction sought with a large enough effect; an effect the other way counts as inactive or inconclusive;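 note: rhodamine fluorescence freed from ubiquitin-rhodamine substrate followed over time; top concentration of the series differs between compounds; % is set by controls: 0 for no effect and ±100 for the full control effect; nearly all actives have a fitted effect of over 35% in size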)
Procedure, shortened: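 1nM USP1/UAF1 + cpd, 15 min RT; start w/ Ub-Rho 150nM final; kinetic FL 480/540 nm, 6 reads q60 s. Buffer 50mM HEPES pH 7.8, 0.5mM EDTA, 1mM TCEP, 0.01% Tween-20, 0.1 mg/ml BSA.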

[7] = target: Bile acid receptor (Homo sapiens) (UniProt Q96RI1); experiment: qHTS assay for small molecule agonists of farnesoid X receptor signaling (AID 588527); conditions: HEK293T FXR-UAS-bla, beta-lactamase ratio, 16 h; activation: stronger effect = higher value;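 note: series mostly up to about 77 µM; 0% = vehicle basal and 100% = reference agonist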
Procedure, shortened: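 Read-out: beta-lactamase reporter fluorescence with CCF4 substrate in GeneBLAzer FXR-UAS-bla HEK293T cells, after 16 h compound exposure at 37 C. Response scaled between DMSO basal (0%) and chenodeoxycholic acid at 100 uM (100%).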

[8] = target: Peroxisome proliferator-activated receptor delta (Homo sapiens) (UniProt Q03181); experiment: qHTS assay for small molecule agonists of peroxisome proliferator-activated receptor delta signaling (AID 588534);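 note: 0% = DMSO basal wells and 100% = positive control agonist at 10 µM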
Procedure, shortened: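 Agonist-mode beta-lactamase reporter readout (CCF4 dye, 2 h at RT) after 18 h at 37 °C exposure to a titration; Hill-equation fitting gave EC50 and maximal response.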

[9] = target: Alpha-galactosidase (Coffea arabica) (UniProt Q42656); experiment: Counterscreen for Glucocerebrosidase Inhibitors: qHTS Assay for Coffee Bean alpha-Galactosidase at pH 4.5 (AID 957; active = well fitted curve in the direction sought with a large enough effect; an effect the other way counts as inactive or inconclusive;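 note: series mostly up to about 77 µM; plate controls were enzyme alone for no effect and no enzyme for full effect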)
Procedure, shortened: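 Fluorogenic qHTS at pH 4.5 (citrate buffer with Tween-20): 2 nM enzyme, 80 uM 4-MU-alpha-galactoside substrate, compound titrated 0.7 nM to 77 uM, 20 min room temperature. Glycine/NaOH stop; 4-MU read Ex 365/Em 440; Hill-equation AC50 against no-enzyme and enzyme controls.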

[10] = target: Alpha-galactosidase (Coffea arabica) (UniProt Q42656); experiment: Counterscreen for Glucocerebrosidase Inhibitors: qHTS Assay for Coffee Bean alpha-Galactosidase at pH 5.9 (AID 998; active = well fitted curve in the direction sought with a large enough effect; an effect the other way counts as inactive or inconclusive;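 note: plate controls were uninhibited enzyme for no effect and no-enzyme basal signal for full effect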)
Procedure, shortened: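 Enzyme 2 nM + cpd (0.7 nM–77 uM titration) + 4-MU-alpha-Gal 80 uM, pH 5.9 citrate/Tween-20, RT 20 min, NaOH/glycine stop pH 10, fluor 365/440. Normalized to no-enzyme and full-activity controls; Hill-fit AC50.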

Chain of Alpha-galactosidase (Coffea arabica) (Q42656 whole entry, looked up): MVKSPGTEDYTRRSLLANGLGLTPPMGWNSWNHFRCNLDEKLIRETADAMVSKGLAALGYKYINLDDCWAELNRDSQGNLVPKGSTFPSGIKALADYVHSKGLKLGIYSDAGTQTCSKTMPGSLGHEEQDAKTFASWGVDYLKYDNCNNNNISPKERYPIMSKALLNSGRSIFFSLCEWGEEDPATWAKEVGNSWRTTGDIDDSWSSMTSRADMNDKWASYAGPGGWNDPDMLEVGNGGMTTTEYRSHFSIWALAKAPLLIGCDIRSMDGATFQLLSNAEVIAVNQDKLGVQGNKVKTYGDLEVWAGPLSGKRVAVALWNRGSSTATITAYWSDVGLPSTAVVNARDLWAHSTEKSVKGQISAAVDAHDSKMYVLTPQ
Chain of Peroxisome proliferator-activated receptor delta (Homo sapiens) (Q03181 whole entry, looked up): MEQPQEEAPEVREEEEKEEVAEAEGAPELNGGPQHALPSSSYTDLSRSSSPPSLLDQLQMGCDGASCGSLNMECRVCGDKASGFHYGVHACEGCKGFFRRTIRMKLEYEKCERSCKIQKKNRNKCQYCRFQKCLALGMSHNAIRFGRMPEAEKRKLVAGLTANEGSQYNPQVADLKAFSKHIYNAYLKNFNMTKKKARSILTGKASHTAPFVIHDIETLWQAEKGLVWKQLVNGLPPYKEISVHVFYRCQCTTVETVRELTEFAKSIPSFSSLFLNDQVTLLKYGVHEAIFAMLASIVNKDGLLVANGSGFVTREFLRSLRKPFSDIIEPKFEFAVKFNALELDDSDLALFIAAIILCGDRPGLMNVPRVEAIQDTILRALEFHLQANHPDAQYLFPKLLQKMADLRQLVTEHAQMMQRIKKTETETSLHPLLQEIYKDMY
Chain of Bile acid receptor (Homo sapiens) (Q96RI1 whole entry, looked up): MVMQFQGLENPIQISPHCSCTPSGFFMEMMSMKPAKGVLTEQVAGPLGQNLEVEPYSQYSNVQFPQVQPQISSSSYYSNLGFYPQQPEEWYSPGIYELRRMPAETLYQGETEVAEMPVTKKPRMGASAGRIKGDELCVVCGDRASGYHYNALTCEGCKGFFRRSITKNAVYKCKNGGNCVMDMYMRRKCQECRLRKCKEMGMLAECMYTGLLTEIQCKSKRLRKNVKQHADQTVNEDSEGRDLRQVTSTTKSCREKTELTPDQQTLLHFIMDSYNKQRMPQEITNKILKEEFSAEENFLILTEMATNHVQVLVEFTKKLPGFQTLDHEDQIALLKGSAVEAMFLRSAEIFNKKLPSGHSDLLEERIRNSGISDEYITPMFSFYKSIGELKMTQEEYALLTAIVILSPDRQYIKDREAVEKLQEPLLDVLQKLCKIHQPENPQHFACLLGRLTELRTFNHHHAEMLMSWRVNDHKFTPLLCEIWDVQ
Chain of Nucleoprotein (Lymphocytic choriomeningitis virus (strain Armstrong)) (P09992 whole entry, looked up): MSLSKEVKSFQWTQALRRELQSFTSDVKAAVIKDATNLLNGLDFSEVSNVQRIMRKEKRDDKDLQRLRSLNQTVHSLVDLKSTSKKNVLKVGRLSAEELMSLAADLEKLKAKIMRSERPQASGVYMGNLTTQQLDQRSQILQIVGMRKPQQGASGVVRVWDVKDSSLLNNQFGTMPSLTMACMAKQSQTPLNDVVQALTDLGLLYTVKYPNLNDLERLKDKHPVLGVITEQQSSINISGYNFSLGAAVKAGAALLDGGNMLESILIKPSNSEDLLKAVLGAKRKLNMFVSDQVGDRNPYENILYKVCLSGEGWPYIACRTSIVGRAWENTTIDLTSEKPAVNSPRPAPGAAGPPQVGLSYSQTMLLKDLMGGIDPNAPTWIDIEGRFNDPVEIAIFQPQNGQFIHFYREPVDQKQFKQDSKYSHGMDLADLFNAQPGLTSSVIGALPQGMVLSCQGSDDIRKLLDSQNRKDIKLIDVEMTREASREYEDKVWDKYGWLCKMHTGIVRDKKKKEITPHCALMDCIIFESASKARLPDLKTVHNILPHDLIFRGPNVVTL
Chain of Ubiquitin carboxyl-terminal hydrolase 1 (Homo sapiens) (O94782 whole entry, looked up): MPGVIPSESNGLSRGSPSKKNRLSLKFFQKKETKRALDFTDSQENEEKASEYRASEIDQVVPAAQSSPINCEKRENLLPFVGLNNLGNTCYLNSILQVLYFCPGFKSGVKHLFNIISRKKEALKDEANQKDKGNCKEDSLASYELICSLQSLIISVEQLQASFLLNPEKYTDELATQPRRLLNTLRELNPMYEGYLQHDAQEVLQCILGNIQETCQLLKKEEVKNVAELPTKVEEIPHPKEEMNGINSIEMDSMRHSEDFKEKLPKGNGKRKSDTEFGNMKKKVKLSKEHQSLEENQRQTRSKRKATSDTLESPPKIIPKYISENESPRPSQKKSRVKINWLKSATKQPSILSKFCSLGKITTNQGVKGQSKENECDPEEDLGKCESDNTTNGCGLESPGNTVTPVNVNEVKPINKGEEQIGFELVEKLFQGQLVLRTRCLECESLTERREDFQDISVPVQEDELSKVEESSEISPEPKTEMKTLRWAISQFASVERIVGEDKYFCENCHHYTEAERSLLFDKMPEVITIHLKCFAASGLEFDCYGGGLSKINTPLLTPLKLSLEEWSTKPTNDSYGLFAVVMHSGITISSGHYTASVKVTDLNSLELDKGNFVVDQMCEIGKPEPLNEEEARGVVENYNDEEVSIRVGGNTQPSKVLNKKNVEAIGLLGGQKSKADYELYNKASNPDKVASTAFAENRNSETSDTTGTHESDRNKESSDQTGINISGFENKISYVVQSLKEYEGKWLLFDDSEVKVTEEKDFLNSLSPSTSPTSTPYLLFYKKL

Nc1nc2c(nc(Br)n2C2OC3COP(=O)(O)O[C@@H]3C2O)c(=O)[nH]1 (stereo not given in full)
inactive: outcome [1] | Potency [2] | Potency [3] | Potency [4] | Potency [5]

CNC(=O)[C@H]1O[C@@H](n2cnc3c(NCc4ccc(N)cc4)ncnc32)[C@H](O)[C@@H]1O
inactive: outcome [1] | Potency [2] | Potency [3] | Potency [4] | Potency [5]

O=c1cc(-c2ccccc2F)[nH]c2cc3c(cc12)OCO3
inactive: outcome [1] | Potency [2] | Potency [3] | Potency [4] | Potency [5]

Nc1nc2c(cnn2CCc2ccccc2)c2nc(-c3ccco3)nn12
inactive: outcome [1] | Potency [2] | Potency [3] | Potency [4] | Potency [5]

N[C@H](C(=O)O)[C@H](Cc1ccccc1)C(=O)O
inactive: outcome [1] | Potency [2] | Potency [3] | Potency [4] | Potency [5]

CN1C2CC(OC(=O)[C@H](CO)c3ccccc3)CC1C1OC12 (stereo not given in full)
inactive: outcome [1] | Potency [6] | Potency [2] | Potency [3] | Potency [4] | Potency [5]

CCCn1c(=O)c(C)cn2nc(N)nc12
inactive: outcome [1] | Potency [2] | Potency [3] | Potency [4] | Potency [5]

NCCO/C=C/[C@H](N)C(=O)O
inactive: activation [7] 4.46% | Potency [8] | Potency [2] | Potency [3] | Potency [4] | Potency [5]

COC(=O)CCCC(=O)OC
inactive: activation [7] -3.54% | Potency [8] | Potency [2] | Potency [3] | Potency [4] | Potency [5]

CCCCC=O
inactive: activation [7] 1.59% | Potency [2] | Potency [3] | Potency [4] | Potency [5]

CC(C)[C@H](NC(=O)OCc1ccccc1)C(=O)N[C@H](C=O)Cc1ccccc1
inactive: outcome [9] | outcome [10] | outcome [1] | Potency [2] | Potency [3] | Potency [4] | Potency [5]

COC(=O)CCC(=O)OC
inactive: activation [7] 2.67% | Potency [8] | Potency [2] | Potency [3] | Potency [4] | Potency [5]

COc1ccc(CCN(C)CCc2ccc(OC)c(OC)c2)cc1OC
inactive: outcome [9] | outcome [10] | outcome [1] | Potency [2] | Potency [3] | Potency [4] | Potency [5]

C=CC(C)(O)CCC=C(C)C (stereo not given)
inactive: activation [7] -2.97% and 2.71% | Potency [2] | Potency [3] | Potency [4] | Potency [5]

CCCn1c(=O)c2[nH]c(-c3ccc(OCC(=O)NCCN)cc3)nc2n(CCC)c1=O
inactive: outcome [9] | outcome [10] | outcome [1] | Potency [2] | Potency [3] | Potency [4] | Potency [5]

Source: PubChem BioAssay (NCATS)
